Assay results taken from PubChem BioAssay (NCATS).
Records with an inconclusive call do not appear. Active and inactive are the calls of the source. Calls follow the shape of the dose curve; as a rule, active = well fitted inhibition curve with a large enough effect; inconclusive = small, poorly fitted or top-dose-only effect; inactive = flat fitted curve, though single readings scatter.

Columns and labels:
Assay in all cases: qHTS profiling for inhibitors of Plasmodium falciparum proliferation (AID 504749); also: nearly all actives have a fitted effect of over 60% in size
Conditions in all cases: P. falciparum in erythrocytes, SYBR Green DNA, 72 h; series mostly up to 28.7 µM
[1] = system: ATS95
Summary of the method: (§1)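 P. falciparum-infected erythrocytes (0.3% parasitemia, 2.5% hematocrit final) were exposed to compounds for 72 h at 37 C in 5% CO2, then lysed with SYBR Green buffer overnight at room temperature; parasite DNA fluorescence was normalized to artemisinin and DMSO controls.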

[2] = system: C2A
Summary of the method: as §1

[3] = system: CP215
Summary of the method: as §1

[4] = system: CP238
Summary of the method: as §1

[5] = system: CP256
Summary of the method: as §1

[6] = system: CP262
Summary of the method: as §1

[7] = system: CP265
Summary of the method: as §1

[8] = system: CP266
Summary of the method: as §1

[9] = system: CP268
Summary of the method: as §1

[10] = system: CP269
Summary of the method: as §1

[11] = system: CP305
Summary of the method: as §1

[12] = system: CP325
Summary of the method: as §1

[13] = system: CP329
Summary of the method: as §1

[14] = system: CP335
Summary of the method: as §1

[15] = system: DIV30
Summary of the method: as §1

[16] = system: ECU
Summary of the method: as §1

[17] = system: GB4
Summary of the method: as §1

[18] = system: P93_24
Summary of the method: as §1

[19] = system: PAD
Summary of the method: as §1

[20] = system: SC27B
Summary of the method: as §1

Measured: Potency
Potency is read from the fitted curve at half-maximal effect.

C=C[C@@H]1CN2CC[C@H]1C[C@H]2[C@H](O)c1ccnc2ccccc12
active: [1] 447 nM | [2] 1410 nM | [3] 757 nM | [4] 1410 nM | [5] 1120 nM | [6] 379 nM | [7] 891 nM | [8] 1510 nM | [9] 1200 nM | [10] 1070 nM | [11] 757 nM | [12] 675 nM | [13] 1510 nM | [14] 757 nM | [15] 757 nM | [16] 199 nM | [17] 169 nM | [18] 447 nM | [19] 501 nM | [20] 1000 nM
